ALDH1A1 inh – blocks purified human ALDH1A1 activity | Purified ALDH1A1, NADH fluorescence, propionaldehyde substrate | Potency, µM (titrated, usually from 75.3 µM), inactives show at the highest dose activity, negative = inhibition, actives largely listed as inhibitors | hit rate 7.3% among 220,000; active = well fitted inhibition curve with a large enough effect, not every such curve was filed as active; inconclusive = small, poorly fitted or top-dose-only effect, or another doubt; inactive = no such curve, though single readings can be large or run the other way;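 also: potency is read from the fitted curve at half-maximal effect; plate controls were no enzyme wells and a reference inhibitor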
Target sequence (P00352 whole entry, looked up): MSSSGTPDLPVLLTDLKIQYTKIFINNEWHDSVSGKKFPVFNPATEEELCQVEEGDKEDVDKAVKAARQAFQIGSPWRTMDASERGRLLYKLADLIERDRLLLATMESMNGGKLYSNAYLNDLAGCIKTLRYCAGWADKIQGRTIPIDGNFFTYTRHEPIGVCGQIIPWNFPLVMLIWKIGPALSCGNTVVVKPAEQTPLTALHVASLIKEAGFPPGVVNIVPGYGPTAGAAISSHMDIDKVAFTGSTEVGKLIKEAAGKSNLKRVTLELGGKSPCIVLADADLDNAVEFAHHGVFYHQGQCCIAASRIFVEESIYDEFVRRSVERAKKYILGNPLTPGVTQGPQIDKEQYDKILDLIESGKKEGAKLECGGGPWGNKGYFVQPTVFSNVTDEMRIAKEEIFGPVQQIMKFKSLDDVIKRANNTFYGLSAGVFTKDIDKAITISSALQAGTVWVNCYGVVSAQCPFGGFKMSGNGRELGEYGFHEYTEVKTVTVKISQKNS
HTT cytoprotect – Huntington cell model cytoprotection by ATP luminescence; Potency, µM (doses to about 56.4 µM), inactives show cytoprotection (ATP increase), usual class: activators; PC12 HTT-Q103 induced, cytoprotection, ATP luminescence, 40 h; hit rate 0.14% among 230,000; also: potency is read from the fitted curve at half-maximal effect; % of control where 0% means no effect; nearly all actives have a fitted effect of over 45% in size
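PC12 cells stably carrying ecdysone-inducible Htt exon 1 (Q103)–GFP were induced with 100 nM tebufenozide (final) alongside library compounds in a dose series. Cytoprotection was scored as retained ATP by ATPlite luminescence.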
HPGD inh – HPGD (human) dehydrogenase inhibition | P15428 | purified HPGD, NADH fluorescence kinetic, PGE2 substrate | Potency, µM, inactives show at the highest dose activity change, negative = inhibition, usual class: inhibitors | hit rate 4.3% among 150,000 | AID 894; active = well fitted inhibition curve with a large enough effect, not every such curve was filed as active; inconclusive = small, poorly fitted or top-dose-only effect, or another doubt; inactive = no such curve, though single readings can be large or run the other way; also: potency is read from the fitted curve at half-maximal effect; % is scaled to controls: 0 for no effect and ±100 for the full control effect
Target sequence (P15428 whole entry, looked up): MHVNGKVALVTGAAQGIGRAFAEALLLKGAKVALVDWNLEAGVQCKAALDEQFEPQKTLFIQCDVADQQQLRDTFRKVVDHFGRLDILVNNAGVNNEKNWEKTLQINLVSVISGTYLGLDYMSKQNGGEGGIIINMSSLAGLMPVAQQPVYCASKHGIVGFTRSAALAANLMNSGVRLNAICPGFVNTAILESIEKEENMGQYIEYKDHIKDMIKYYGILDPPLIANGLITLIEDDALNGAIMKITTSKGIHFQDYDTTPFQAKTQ
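20 nM HPGD preincubated 15 min at room temperature with compound in 50 mM Tris-HCl pH 8, 0.01% Tween 20. Started with 1 mM NAD+ and 30 uM prostaglandin E2; NADH fluorescence (360/450 nm) read 5 times over 30-s intervals, last minus first.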
PNC inhibitor – blocks assembly of the perinucleolar compartment; PC3M PTB-GFP, PNC prevalence imaging, 16 h; hits give low values; activity change (PNC), negative = inhibition, % at 10 µM; hit rate 3.1% among 140,000;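 active = readout at or below -70, meaning at least 70% loss of cells showing the perinucleolar compartment, a nuclear body marking cancer cells; inconclusive = readout between -30 and a set limit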;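 also: plate controls were DMSO wells for no effect and camptothecin positive control wells for full effect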
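Compounds are pinned in duplicate onto adhered PC3M cells stably expressing GFP-tagged PTB and incubated 16 h at 37 C. Cells are then fixed, nuclei stained with Hoechst, and PNC-positive cells counted.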
CBFb-RUNX1 inh – CBF-beta/RUNX1 interaction disruption; Q01196+Q13951; AlphaScreen CBFb-His/RUNX1-biotin binding, biochemical; Potency, µM (series often up to 59.8 µM), inactives show top-dose activity, negative = inhibition, most hits filed as inhibitors; 230,000 tested, under 10 active; also: % of control where 0% means no effect
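Bead-based AlphaScreen assay; binding partners His-tagged CBF-beta and biotinylated RUNX1 at 30 nM each. Compound exposure 15 min after a 20-min protein preincubation; bead step 90 min; all steps at room temperature.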
HttQ103 aggreg – mutant huntingtin aggregation inhibition; PC12 HttQ103-GFP aggregates, Acumen cytometry, 40 h; Potency, µM (titrated, usually from 46.1 µM), for the others: at the top dose activity change, negative = inhibition, hits mostly inhibitors; hit rate 1.1% among 220,000; also: potency is read from the fitted curve at half-maximal effect; % is scaled to controls: 0 for no effect and ±100 for the full control effect; nearly all actives have a fitted effect of over 60% in size
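Compounds (qHTS titration) were added to PC12 cells expressing an ecdysone-driven HTT exon 1 Q103–GFP fusion after induction with 100 nM tebufenozide. Aggregate formation was measured as GFP objects in cell lysates.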
An asterisk follows results filed as active; ! = not active in a repeat; [ ] = remark or other dose. Only some compounds are listed: those with a hit (about 11% of all), similar ones and a draw of the others. Unless noted, calls follow the shape of the dose curve; as a rule, active = well fitted curve in the direction sought with a large enough effect; inconclusive = small, poorly fitted or top-dose-only effect, or another doubt; inactive = no such curve, though single readings can be large; an effect the other way counts as inactive or inconclusive.

`COP(=S)(OC)SCn1nnc2ccccc2c1=O` gave ALDH1A1 inh 12.6µM*, HTT cytoprotect inconclusive, HPGD inh 28.2µM* and CBFb-RUNX1 inh -12.1%[21.7 µM].
`CCOC(=O)c1ccc(NC(=O)c2c(O)[nH]c(=O)[nH]c2=O)cc1` gave ALDH1A1 inh inconclusive, HTT cytoprotect 0.9%, HPGD inh 14.1µM*, PNC inhibitor inconclusive, CBFb-RUNX1 inh -11.3% and HttQ103 aggreg 3.55µM*.
For O=C1NC(=O)N(Cc2ccco2)C(=O)/C1=C/C=C/c1ccco1 the results were HTT cytoprotect -27.8%[10 µM] and HttQ103 aggreg 1.6%[9.22 µM].
Screening CCCn1c(C)cc(C=O)c1C returned ALDH1A1 inh 7.08µM*, HTT cytoprotect -35.2%, CBFb-RUNX1 inh 12.6% and HttQ103 aggreg -1.7%.
CCc1cccc(NC(=O)Cn2c(=O)oc3cc(S(=O)(=O)N4CCOCC4)ccc32)c1 was read as ALDH1A1 inh inconclusive, HTT cytoprotect -106.8%, HPGD inh -16.5%, PNC inhibitor 0.4, CBFb-RUNX1 inh -4.1% and HttQ103 aggreg 2.24µM*.
Screening CCC(C(=O)O)C1CCC(C)C(C(C)C(O)C(C)C(=O)C(CC)C2OC3(C=CC(O)[C@@]4(CC[C@](C)(C5CC[C@@](O)(CC)C(C)O5)O4)O3)C(C)CC2C)O1 (some centres not stated) returned ALDH1A1 inh 3.4%, HTT cytoprotect -307.8%, HPGD inh -13.7%, CBFb-RUNX1 inh 25.2% and HttQ103 aggreg 1.41µM*.
For CCCCC/C=C\C/C=C\CCCCCCCCCC(=O)NCCO the results were ALDH1A1 inh -3.4%, HTT cytoprotect 25.0%, HPGD inh -7.3% and CBFb-RUNX1 inh 10.8%.
`CCCCC/C=C\C/C=C\C/C=C\C/C=C\CCCC(=O)NCCc1ccc(O)c(O)c1` gave ALDH1A1 inh 15.8µM*!, HTT cytoprotect -344.6%, HPGD inh inconclusive and CBFb-RUNX1 inh -10.0%.
O=C1NC(=O)N(Cc2ccccc2)C(=O)/C1=C/N1CCCc2ccccc21 was read as ALDH1A1 inh 8.91µM*, HTT cytoprotect 23.8%[10 µM], HPGD inh -24.0%, PNC inhibitor 48.4, CBFb-RUNX1 inh -19.5% and HttQ103 aggreg -2.9%.
For Cc1ccc(/C=C2/C(=O)NC(=O)N(CCc3ccc(F)cc3)C2=O)s1 the results were ALDH1A1 inh inconclusive, HPGD inh 7.08µM*, PNC inhibitor inconclusive, CBFb-RUNX1 inh 4.7% and HttQ103 aggreg 13.4%.
Screening CCC(C)n1c(C)cc(C(N)=O)c1C (configuration not stated) returned ALDH1A1 inh 5.7%, HTT cytoprotect -12.0%, CBFb-RUNX1 inh -2.1% and HttQ103 aggreg 11.2%.
For Cc1cc(C)cc(NC(=O)Cn2c(=O)oc3cc(S(=O)(=O)N4CC(C)CC(C)C4)ccc32)c1 (configuration not stated) the results were ALDH1A1 inh -0.8%, HTT cytoprotect -70.0%, HPGD inh -11.7%, PNC inhibitor 20.8, CBFb-RUNX1 inh 0.5% and HttQ103 aggreg inconclusive.
For CN1C(=O)C(=Cc2ccccc2OCc2ccc(Cl)cc2)C(=O)N(C)C1=O the results were ALDH1A1 inh 17.8µM*, HTT cytoprotect 14.5%[10 µM], HPGD inh 22.4µM*, PNC inhibitor 46.9, CBFb-RUNX1 inh 21.3% and HttQ103 aggreg -15.1%.
For CC[C@]1(O)CC[C@H]2[C@@H]3CCC4=CCCC[C@@H]4[C@H]3CC[C@@]21C the results were HTT cytoprotect -70.3% and HttQ103 aggreg -23.2%.
For CCC1/C=C/C=CCC(C)C(O)[C@@](C)(O)C(=O)C(C)C(O)C(C)C(=O)C(C)C(O)C(C)C=CC(=O)O[C@H]2C(C)C(CC1)O[C@]1(CCC(C)C(CC(C)O)O1)C2C (some centres not stated) the results were ALDH1A1 inh 12.8% and HPGD inh -21.3%.
`CCCCC/C=C\C/C=C\C/C=C\C/C=C\CCCC(=O)NCCCC(=O)O` gave ALDH1A1 inh -1.4%, HTT cytoprotect -1.4%, HPGD inh -14.3% and CBFb-RUNX1 inh 3.1%.
Screening O=C1NC(=O)C(=Cc2ccc(OCCOc3ccc([N+](=O)[O-])cc3)cc2)C(=O)N1 returned ALDH1A1 inh 17.8µM*, HTT cytoprotect -39.6%, CBFb-RUNX1 inh -3.9% and HttQ103 aggreg 1.0%.
`O=C(Cn1c2c(c(-c3ccccc3Cl)cc1=O)CCC2)N1CCC2(CC1)OCCO2` gave ALDH1A1 inh inconclusive, HTT cytoprotect 17.1%[1.9 µM], HPGD inh inconclusive, PNC inhibitor -94.6*, CBFb-RUNX1 inh 2.3% and HttQ103 aggreg -4.8%.
For CN1C(=O)C(=Cc2ccccc2Oc2ccc(Cl)cc2)C(=O)N(C)C1=O the results were ALDH1A1 inh inconclusive, HTT cytoprotect -29.4%[10 µM], HPGD inh 25.1µM*, PNC inhibitor -19.6, CBFb-RUNX1 inh 5.7% and HttQ103 aggreg -24.5%.
Screening O=C1NC(=O)N(c2ccc(Cl)cc2)C(=O)/C1=C\c1ccc(Sc2nc3ccccc3[nH]2)o1 returned ALDH1A1 inh inconclusive, HPGD inh 10µM*, PNC inhibitor 18.0, CBFb-RUNX1 inh inconclusive and HttQ103 aggreg 5.6%.
For CCOC(=O)c1ccc(N2C(=O)CC(N3CCC(O)(c4ccc(Cl)cc4)CC3)C2=O)cc1 (configuration not stated) the results were ALDH1A1 inh 7.94µM*, HTT cytoprotect 6.0%, HPGD inh -11.9%, PNC inhibitor 21.4, CBFb-RUNX1 inh 2.9% and HttQ103 aggreg -28.9%.
For CCOC(=O)CSc1nn(-c2ccccc2)c(=S)s1 the results were ALDH1A1 inh inconclusive, HTT cytoprotect -7.8%, CBFb-RUNX1 inh 10.8% and HttQ103 aggreg -12.5%.
Screening Nc1ccc(N)cc1 returned ALDH1A1 inh -6.0%, HTT cytoprotect -110.2%, HPGD inh -12.8%, CBFb-RUNX1 inh inconclusive and HttQ103 aggreg 12.9%.
Screening O=C(c1ccco1)N1CCC[C@@]2(CCN(Cc3ccncc3)C2)C1 returned ALDH1A1 inh 10µM*, HTT cytoprotect inconclusive and HPGD inh -6.6%.
CCCCN1C(=O)/C(=C/c2ccc(N3CCCCCC3)cc2)C(=O)NC1=S was read as ALDH1A1 inh 0.199µM*, HTT cytoprotect -2.0%[10 µM], HPGD inh -14.5%, PNC inhibitor -20.4, CBFb-RUNX1 inh -1.4% and HttQ103 aggreg -0.1%.
`[Cd+2].[Cl-].[Cl-]` gave ALDH1A1 inh 3.98µM*, HTT cytoprotect -213.5%, HPGD inh 8.91µM* and CBFb-RUNX1 inh inconclusive.
`COC(=O)/C(C)=C\CC12OC(C)(C)C3CC(C=C4C(=O)c5c(OC)c6c(c(CC=C(C)C)c5OC431)OC(C)(CCC=C(C)C)C=C6)C2=O` (configuration not stated) gave ALDH1A1 inh inconclusive and HPGD inh -21.4%.
For CC(=NCCO)c1c(O)n(C2CCCCC2)c(=O)[nH]c1=O the results were ALDH1A1 inh inconclusive, HTT cytoprotect -10.9%, HPGD inh -6.1%, PNC inhibitor 7.0, CBFb-RUNX1 inh 7.5% and HttQ103 aggreg 6.1%.

Bioassay records from PubChem.
